# High-throughput results as filed in PubChem.
# An excerpt weighted towards active compounds, which were near 12% of everything screened.
# JMJD2A Tudor inh: blocks the human JMJD2A Tudor domain; AlphaScreen JMJD2A-Tudor / H3K4me3 peptide binding; Potency, µM (top dose mostly 114 µM), for inactives: top-dose activity change, negative = inhibition, most hits filed as inhibitors; 390,000 compounds, 4.4% hits; O75164; note: % is set by controls: 0 for no effect and ±100 for the full control effect; nearly all actives have a fitted effect of over 50% in size
# HP1b binding inh: blocks HP1-beta chromodomain binding to methylated histone tails; P83916; AlphaScreen HP1-beta / biotin-H3K9me3 peptide binding; Potency, µM (highest dose often 114 µM), for inactives: at the top dose activity change, negative = inhibition, usual class: inhibitors; 390,000 compounds, 0.56% hits; AID 540317; note: nearly all actives have a fitted effect of over 70% in size
#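 HP1-beta protein (50 nM final) preincubated 30 min at room temperature with biotinylated H3(1-18)K9me3 peptide (50 nM) in PBS pH 7.4, 0.01% Tween-20, then compound added for 30 min. AlphaScreen streptavidin donor/nickel chelate acceptor beads (10 ug/mL final), 30 min dark, luminescence read.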
# Sfp PPTase inh: inhibitors of Bacillus subtilis Sfp phosphopantetheinyl transferase; AID 1490; 310,000 compounds, 3.5% hits; Biochemical Sfp PPTase activity, qHTS; Q9F4F7; Potency, µM, for inactives: largest response in the series, negative = inhibition, usual class: inhibitors;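 note: the enzyme is Sfp with the accession as filed and its product quenches rhodamine fluorescence; 0% = enzyme reaction without inhibitor and -100% = no enzyme wells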
#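 Step 1, compound plus 15 nM Sfp-PPTase, 15 min, room temperature. Step 2, add rhodamine-CoA (5 uM) and BHQ-2-YbbR (12.5 uM). Step 3, read 525/598 nm fluorescence at 0 and 30 min.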
# PLK1 PBD inh: PLK1 (human) polo-box domain binding inhibition | P53350 | Plk1 PBD binding of FITC phosphopeptide, fluorescence polarization | Potency, µM, inactives show max response, negative = inhibition, usual class: inhibitors | 360,000 compounds, 2.8% hits | AID 720504; note: series mostly up to about 57 µM; % is set by controls: 0 for no effect and ±100 for the full control effect; nearly all actives have a fitted effect of over 65% in size
# BAZ2B block: inhibitors of human BAZ2B bromodomain | 360,000 compounds, 4.4% hits | AlphaScreen BAZ2B-H3K14Ac peptide displacement | Potency, µM (top dose mostly 114 µM), for inactives: top-dose activity change, negative = inhibition, most hits filed as inhibitors | AID 504333; note: % is set by controls: 0 for no effect and ±100 for the full control effect; nearly all actives have a fitted effect of over 60% in size
#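 Protein-peptide AlphaScreen: BAZ2B 50 nM, b-H3K14Ac 50 nM, 1x PBS pH 7.4 + 0.01% Tween-20. Preincubation 30 min RT; cpd 30 min RT (top 110 uM); beads 20 min RT, light-protected.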
# G9a block: G9a (human) methyltransferase inhibition; Q96KQ7; G9a H3K9 monomethylation, AlphaScreen, 2 h; Potency, µM (top dose mostly 102 µM), without a hit: top-dose activity, negative = inhibition, usual class: inhibitors; 350,000 compounds, 8.8% hits; note: % is set by controls: 0 for no effect and ±100 for the full control effect; nearly all actives have a fitted effect of over 75% in size
#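 Signal arises when biotinylated H3K9 peptide, once monomethylated, bridges streptavidin donor and antibody-captured acceptor beads. Enzyme at 20 nM was preincubated 15 min with test compounds; peptide 500 nM and SAM 20 uM then reacted for 2 h.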
# * hit, by the source's call; ? = inconclusive; / = no result given; ! = not confirmed by another sample; [ ] = dose if it differs, or a comment. Calls come from the whole dose curve; as a rule, active = well fitted curve in the direction sought with a large enough effect; inconclusive = small, poorly fitted or top-dose-only effect, or another doubt; inactive = no such curve, though single readings can be large; an effect the other way counts as inactive or inconclusive. Potency is the fitted concentration of half-maximal effect.
SMILES,JMJD2A Tudor inh,HP1b binding inh,Sfp PPTase inh,PLK1 PBD inh,BAZ2B block,G9a block
CC1=C(C(=O)Nc2ccc(Cl)cc2)C(c2ccncc2)C(C#N)=C(SCC(N)=O)N1 (centres undefined),-12%,41%,89µM*,-17%,-4%,?
CC[C@H](C)[C@@H]1NC(=O)c2cc([N+](=O)[O-])cc(F)c2NCCCC[C@@H](C(N)=O)NC(=O)[C@H](CC(N)=O)NC1=O,-20%,36%,7%,-4%,-2%,?
Nc1c(O)ccc2c1C(=O)c1ccccc1C2=O,?,16µM*,-8%,-24%,25µM*,2.5µM*
Cc1ccc(-n2c(-c3ccccc3)nsc2=NC#N)cc1,-2%[57.1 µM],-2%[57 µM],/,/,/,/
CCc1c(C)sc(NC(=O)c2noc(C)c2[N+](=O)[O-])c1C#N,-19%,-8%,50µM*,34µM*,-38%,40µM*
O=C(Nc1ccccc1)NC1(C(=O)NCc2cccs2)CCCCC1,-23%,7%,7%,-4%,1%,5%[59 µM]
Cc1ccc[n+](CC(=O)Nc2ccc(N(C)C)cc2)c1,-33%,18%,-7%,-11%,?,/
Cc1cc(O)c(C(c2ccc(F)cc2)N2CCN(c3ccccc3)CC2)c(=O)n1Cc1ccco1 (centres undefined),-23%,31%[57 µM],/,/,-2%,?
O=C1CCCC2=C1C(c1cccc(O)c1)C1=C(N2)c2ccccc2C1=O (centres undefined),-11%,4%,-15%,-4%,-26%,32µM*
CCCC1=NN(c2ccc([N+](=O)[O-])cc2)C(=O)/C1=C/N(C)C,-16%,21%,79µM*,-7%,7%,0%[59 µM]
CC1CCN(c2ccc(-c3cccc(NS(=O)(=O)c4ccc(F)cc4F)c3)nn2)CC1,-34%,13%[57 µM],/,/,-30%,-4%[59 µM]
CC(C)(C)NC(=S)NC(=O)C12CC3CCC(CC(C3)C1)C2,89µM*,-15%,11%,-3%,-38%,-9%[59 µM]
CCc1ccc(NCc2cc3ccc(OC)cc3n(CC(=O)Nc3ccc(C)c(Cl)c3)c2=O)cc1,-8%,13%,/,/,-22%,4%[59 µM]
CCCCCC1C(=O)N2C=C(c3ccccc3)c3ccccc3N2C1=O (centres undefined),56µM*,?,/,?,/,/
Cc1cc2c(cc1S(=O)(=O)N1CCCCC1)OCC(=O)N2,-17%,?,8%,-10%,79µM*!,-6%
CCCCN(CC)CCCNC(=O)c1sc2nc(C)cc(C)c2c1-n1cccc1,-24%,68%,/,/,10%,-23%[59 µM]
Cc1ccc(S(=O)(=O)/N=C2/C=C(Sc3ncn[nH]3)C(=O)c3ccccc32)c(C)c1,/,/,3.5µM*,/,45µM*,0.89µM*
Cc1cccc(S(=O)(=O)c2cn(Cc3ccc(F)cc3)c3cc(N4CCOCC4)c(F)cc3c2=O)c1,-11%,35%,/,/,5%,-25%[59 µM]
CCOC(=O)C1=C(C)NC(=O)NC1c1ccc(-c2ccccc2F)o1 (centres undefined),-35%,23%,8%,10%,1%,-11%[59 µM]
